Source: the supplement of paper PMC10338343
± gives the standard deviation. Whole data set: some 5,500 sequences, median “pre-steady-state target cleavage rate” near 0.1, cut for the highest 2% near 0.64. For the sample, the highest values were picked, then their nearest neighbours and some sequences at random.

What follows are sequences tested on MIWI (PIWIL1) piRISC loaded with piRNA #2 (30 nt) (assay: pre-steady-state target cleavage rate (min^-1); MIWI and MILI are mouse PIWI proteins and EfPiwi is from a freshwater sponge; tags in brackets are library labels; higher = faster piRNA-guided slicing of the target). Details: guide: piRNA #2 5'p-UUAGGUAACCCAGUAGAUCCAGAGGAAUUC; auxiliary factor: 500 nM mouse GTSF1.
Summary of the method: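 The pre-steady-state cleavage rate was obtained by Cleave-'n-Seq with a burst-and-steady-state fit. A transcribed, DNA-blocked target RNA library (0.1 nM) was mixed with 1 nM active affinity-purified piRISC carrying one synthetic guide, with or without 500 nM GTSF1 partner protein, in HEPES–potassium acetate buffer at 33 °C for 0–8 or 0–960 min. Uncleaved targets were sequenced and normalised to depth and to weakly complementary targets, with three trials pooled and k3 capped at 0.0001 min^-1.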
CAAUUCCUCUGGUUCUACUGGGUAACCUAA was tested, and the “pre-steady-state target cleavage rate” value was 0.162 ± 0.032. For CUUAAGGACUCGAUCUACUGGGUUAGCUAA, the “pre-steady-state target cleavage rate” value was 0.00705 ± 0.0047. With CAAUACCUCUGGAUCUACUGCGUUACCUAA the “pre-steady-state target cleavage rate” value was 0.488 ± 0.063. CUAUUCCUCUGGAUAUACUGGGUUACCUAA was tested, and the “pre-steady-state target cleavage rate” value was 0.772 ± 0.057. For CAAUUCCACUGGAUCUACUGGGUUAGCUAA, the “pre-steady-state target cleavage rate” value was 0.223 ± 0.076. CUUAUCCUCUGGAUUACUGGGUUACCUAA was tested, and the “pre-steady-state target cleavage rate” value was 0.481 ± 0.04. For CAAUUCCUCUCGUUCUACUGGGUUACCUAA, the “pre-steady-state target cleavage rate” value was 0.82 ± 0.071. CUAUUCCUCUGGAUCUACUGGUUACCUAA was tested, and the “pre-steady-state target cleavage rate” value was 0.104 ± 0.026. In the case of CUUAAGGAGUAGAUCUACUGGGUUACCUAA, the “pre-steady-state target cleavage rate” value is reported as 0.00567 ± 0.0048. For GAAUUCCACAGGAUCUACUGGGUUACCUAA, the “pre-steady-state target cleavage rate” value was 0.408 ± 0.05. For CUUAUCCUCUGGAUGCUACUGGGUUACCUAA, the “pre-steady-state target cleavage rate” value was 0.277 ± 0.034. With CUAUUCCUCUGAGAUCUACUGGGUUACCUAA the “pre-steady-state target cleavage rate” value was 0.471 ± 0.042. With GAAUUCCUCUGGAUCUACUCGCUUACCUAA the “pre-steady-state target cleavage rate” value was 0.00392 ± 0.0028. With CUAUUCCUCACCAUCUACUGGGUUACCUAA the “pre-steady-state target cleavage rate” value was 0.384 ± 0.049. With CUUAAGGAGUGGAUCAACUGGGUUACGUAA the “pre-steady-state target cleavage rate” value was 0.053 ± 0.014. For CAAUUCCUCUGGAUCUACUGGGUUACCAUAA, the “pre-steady-state target cleavage rate” value was 0.588 ± 0.078. CAAUUCCUCUGGUUCUACUGGGUUUCCUAA was tested, and the “pre-steady-state target cleavage rate” value was 0.951 ± 0.36. In the case of GAAUUCCUCUGGAUCUACUGGGUUACAUAA, the “pre-steady-state target cleavage rate” value is reported as 0.64 ± 0.057. In the case of CUUAUCCUCUGGAUCUACAGGGUUUCCUAA, the “pre-steady-state target cleavage rate” value is reported as 0.119 ± 0.02. CAAUUCCACUGGAUCUACUGGGUUACCAAA was tested, and the “pre-steady-state target cleavage rate” value was 0.456 ± 0.083. With CAAAUCCUCUGGUUCUACUGGGUUACCUAA the “pre-steady-state target cleavage rate” value was 0.79 ± 0.044. For CUAUUCCUCUGCAUCUUCUGGGUUACCUAA, the “pre-steady-state target cleavage rate” value was 0.316 ± 0.028. With CAAUUCCUCUGGAUCUACUGGGUUUCCUUA the “pre-steady-state target cleavage rate” value was 0.281 ± 0.067. For CUUAAGGUCUGGAUCUACUCGGUUACCUAA, the “pre-steady-state target cleavage rate” value was 0.0416 ± 0.02. For CAAUUCCUCUGGAUCUACUGUGUUACCUAA, the “pre-steady-state target cleavage rate” value was 0.751 ± 0.075. In the case of “CUUAUCCUCUGGAUCUACUGGGUUACCUAA [g2:g26:cont:t1A]”, the “pre-steady-state target cleavage rate” value is reported as 0.414 ± 0.063. With CUUAAGGAGACCUAGUUCUGGGAUACCUAA the “pre-steady-state target cleavage rate” value was under 0.0001. In the case of CUUAUCCUCUGGAUACUACUGGGUUACCUAA, the “pre-steady-state target cleavage rate” value is reported as 0.419 ± 0.059. With CUAUUCCUCUCGAUCUACUCGGUUACCUAA the “pre-steady-state target cleavage rate” value was 0.196 ± 0.017. With CAAUACCUCUCGAUCUACUGGGUUACCUAA the “pre-steady-state target cleavage rate” value was 0.625 ± 0.056. With GAAUUCCUCUGGCUCUACUGGGUUACCUAA the “pre-steady-state target cleavage rate” value was 0.586 ± 0.038. With CUAUUACCUCUGGAUCUACUGGGUUACCUAA the “pre-steady-state target cleavage rate” value was 0.227 ± 0.041. CUUAUCCUCUGGAUCUUCUGGGUUACCUUA was tested, and the “pre-steady-state target cleavage rate” value was 0.289 ± 0.053. In the case of CUUAAGGAGAGCGAUCUACUGGGUUACCUAA, the “pre-steady-state target cleavage rate” value is reported as 0.00514 ± 0.003. For CAAUACGUCUGGAUCUACUGGGUUACCUAA, the “pre-steady-state target cleavage rate” value was 0.494 ± 0.053. For CUUAACCUCUGGAUCUAGUCGGUUACCUAA, the “pre-steady-state target cleavage rate” value was 0.0063 ± 0.0049. For CUAUUCCUCUGGUUCUACUGGGUAACCUAA, the “pre-steady-state target cleavage rate” value was 0.156 ± 0.033. In the case of CUUAAGGAGUGGAACUACUGGGUUACCUAA, the “pre-steady-state target cleavage rate” value is reported as 0.0357 ± 0.024. With CAAUUCCUCAGGAUCUACUGGGUUACCUUA the “pre-steady-state target cleavage rate” value was 0.604 ± 0.075. GUAUACCUCUGGAUCUACUGGGUUACCUAA was tested, and the “pre-steady-state target cleavage rate” value was 0.642 ± 0.23. For CAAUUCGUCUGGAUCUACUGCGUUACCUAA, the “pre-steady-state target cleavage rate” value was 0.376 ± 0.044. CAAUACCUCUGGUUCUACUGGGUUACCUAA was tested, and the “pre-steady-state target cleavage rate” value was 0.909 ± 0.066. With CUUAAGGUAUGGAUCUACUGGGUUACCUAA the “pre-steady-state target cleavage rate” value was 0.323 ± 0.035. For CUUAACCUCUCGUUCUACUGGGUUACCUAA, the “pre-steady-state target cleavage rate” value was 0.401 ± 0.044. With GAAUUCCUCUGGAUCUACUGGGUUUCCUAA the “pre-steady-state target cleavage rate” value was 0.27 ± 0.047. In the case of CUUUUCCUCUCGAUCUACUGGGUUACGUAA, the “pre-steady-state target cleavage rate” value is reported as 0.746 ± 0.034. With CUUUUCCUCUGGAUCUACUGCGUUACCUAA the “pre-steady-state target cleavage rate” value was 0.527 ± 0.057. For CUUUACCUCUCGAUCUACUGGGUUACCUAA, the “pre-steady-state target cleavage rate” value was 0.47 ± 0.033. For CUUAAGGUCUGGAUCUUCUGGGUUACCAAA, the “pre-steady-state target cleavage rate” value was 0.0379 ± 0.015. For CAAUUCCUCUGGAUCUACUGAGUUACCUAA, the “pre-steady-state target cleavage rate” value was 0.869 ± 0.075. In the case of CAAUUCCUGUGGAUCUACAGGGUUACCUAA, the “pre-steady-state target cleavage rate” value is reported as 0.268 ± 0.036. For CUAUUCCUCUCCUUCUACUGGGUUACCUAA, the “pre-steady-state target cleavage rate” value was 0.569 ± 0.049. CUUUUCCUCUGGAUCUACUGGUGUUACCUAA was tested, and the “pre-steady-state target cleavage rate” value was 0.00402 ± 0.0035. For GAAUUCCUCUGGUUCUACUGGGUUACCUAA, the “pre-steady-state target cleavage rate” value was 0.678 ± 0.042. With CUAUACCUCUGGAUCUACUGCGUUACCUAA the “pre-steady-state target cleavage rate” value was 0.732 ± 0.066. CUAUUCCUCUGGUUCUACUGGGUUACCUAA was tested, and the “pre-steady-state target cleavage rate” value was 0.711 ± 0.043. CAAUUCCUCUGGAUAUACUGGGUUACCUAA was tested, and the “pre-steady-state target cleavage rate” value was 0.724 ± 0.043. CAAUUCCUCUGGAACUACUCGGUUACCUAA was tested, and the “pre-steady-state target cleavage rate” value was 0.157 ± 0.022. In the case of CUUAAGGACGGGAUCUACUGGGUUACCUAA, the “pre-steady-state target cleavage rate” value is reported as 0.0681 ± 0.038. With CUUAACCUCAGGAUCUAGUGGGUUACCUAA the “pre-steady-state target cleavage rate” value was 0.128 ± 0.017. In the case of CAAUUCCUUGGAUCUACUGGGUUACCUAA, the “pre-steady-state target cleavage rate” value is reported as 0.45 ± 0.061. CUAUUCCACUGGAUCUACUGCGUUACCUAA was tested, and the “pre-steady-state target cleavage rate” value was 0.542 ± 0.056. GAUUUCCUCAGGAUCUACUGGGUUACCUAA was tested, and the “pre-steady-state target cleavage rate” value was 0.459 ± 0.046. With GAAUUCCUCUUGGAUCUACUGGGUUACCUAA the “pre-steady-state target cleavage rate” value was 0.402 ± 0.042. For “CAAUUCCUCUGGAUCUAGACCCAAUGGAUA [g14:g29:cont:t1A]”, the “pre-steady-state target cleavage rate” value was under 0.0001. CUAUUCCUCUGGAUCUACUGGGUUACAUAA was tested, and the “pre-steady-state target cleavage rate” value was 0.739 ± 0.051. In the case of CUUAUCCUCUGGAUCUUCUGGGUAACCUAA, the “pre-steady-state target cleavage rate” value is reported as 0.0522 ± 0.013. With CUUUUCCUCAGGAUCUACUGGGUUACGUAA the “pre-steady-state target cleavage rate” value was 0.523 ± 0.067. With GAAUUCCUCUGGAUUACUGGGUUACCUAA the “pre-steady-state target cleavage rate” value was 0.413 ± 0.04. In the case of CAAUUCCUCUGGAUCUUCUGGGUUACCUAA, the “pre-steady-state target cleavage rate” value is reported as 0.49 ± 0.065. With CAUUUCCUCUGGAACUACUGGGUUACCUAA the “pre-steady-state target cleavage rate” value was 0.612 ± 0.044. With CUUAACCUCUGGUUCUACUGGCUUACCUAA the “pre-steady-state target cleavage rate” value was 0.112 ± 0.014. With GAAUACCUCUGGAUCUACUGCGUUACCUAA the “pre-steady-state target cleavage rate” value was 0.456 ± 0.04. For CAAUUCCUCUGCAUCUACUGGGUUACCUAA, the “pre-steady-state target cleavage rate” value was 0.57 ± 0.049. With GAAUUCCUCUGGAUCUUCUGGGUUACCUAA the “pre-steady-state target cleavage rate” value was 0.274 ± 0.047. CUUAACCUCUGGAUCUACUGGGUUACCGUAA was tested, and the “pre-steady-state target cleavage rate” value was 0.155 ± 0.019. With CUAUUCCUCGGAUCUACUGGGUUACCUAA the “pre-steady-state target cleavage rate” value was 0.447 ± 0.083. CUUUUUCCUCUGGAUCUACUGGGUUACCUAA was tested, and the “pre-steady-state target cleavage rate” value was 0.308 ± 0.046. With GAAUUCCUCUGGAUCUACUGUGGUUACCUAA the “pre-steady-state target cleavage rate” value was 0.00388 ± 0.0038. In the case of CUUAUCCUCUGGAUCUACUGGGUUACCGUAA, the “pre-steady-state target cleavage rate” value is reported as 0.344 ± 0.063. In the case of GAAUUCCUCUCGAUCUACUGGGUUACGUAA, the “pre-steady-state target cleavage rate” value is reported as 0.581 ± 0.067.
